Screening data (PubChem BioAssay)
Shown are actives, neighbours in structure and some others; about 3.1% of the full set was active somewhere.
Vif-A3G inh – qHTS for Inhibitors of Vif-A3G Interactions: qHTS; Potency, µM (top dose mostly 46.1 µM), inactives show top-dose activity, negative = active, actives largely listed as inhibitors; HeLa A3G-eYFP + Vif (tagged APOBEC3G with the HIV-1 protein that degrades it), YFP fluorescence, overnight; hit rate 0.076% among 410,000; DNA dC->dU-editing enzyme APOBEC-3G (Homo sapiens), Q9HC16; further: potency means the concentration at half of the fitted maximal effect; on the % scale 0 is the no-effect control and ±100 the full control effect; nearly all actives have a fitted effect of over 60% in size
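Read-out is eYFP fluorescence (Ex 488/Em 500-530) from Vif-expressing HeLa A3G-eYFP cells; more signal means A3G escaped Vif-mediated degradation. Cells plated overnight, compound pinned in, incubated overnight at 37 deg C.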
TSHR antag – Antagonists of the Thyroid Stimulating Hormone Receptor: HTS campaign. hit rate 0.2% among 330,000. Thyrotropin receptor (Homo sapiens), P16473. activity change, negative = inhibition, % at 11.5 µM. TSHR-expressing cells, TSH-stimulated cAMP HTRF, 2 h; active compounds read low;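 active means activity change below a set negative limit, meaning inhibition stronger than a set level, cut at about -70% in these data; inconclusive means activity change between two set negative limits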; further: on the % scale 0 is the no-effect control and ±100 the full control effect
Target sequence (P16473 whole entry, looked up): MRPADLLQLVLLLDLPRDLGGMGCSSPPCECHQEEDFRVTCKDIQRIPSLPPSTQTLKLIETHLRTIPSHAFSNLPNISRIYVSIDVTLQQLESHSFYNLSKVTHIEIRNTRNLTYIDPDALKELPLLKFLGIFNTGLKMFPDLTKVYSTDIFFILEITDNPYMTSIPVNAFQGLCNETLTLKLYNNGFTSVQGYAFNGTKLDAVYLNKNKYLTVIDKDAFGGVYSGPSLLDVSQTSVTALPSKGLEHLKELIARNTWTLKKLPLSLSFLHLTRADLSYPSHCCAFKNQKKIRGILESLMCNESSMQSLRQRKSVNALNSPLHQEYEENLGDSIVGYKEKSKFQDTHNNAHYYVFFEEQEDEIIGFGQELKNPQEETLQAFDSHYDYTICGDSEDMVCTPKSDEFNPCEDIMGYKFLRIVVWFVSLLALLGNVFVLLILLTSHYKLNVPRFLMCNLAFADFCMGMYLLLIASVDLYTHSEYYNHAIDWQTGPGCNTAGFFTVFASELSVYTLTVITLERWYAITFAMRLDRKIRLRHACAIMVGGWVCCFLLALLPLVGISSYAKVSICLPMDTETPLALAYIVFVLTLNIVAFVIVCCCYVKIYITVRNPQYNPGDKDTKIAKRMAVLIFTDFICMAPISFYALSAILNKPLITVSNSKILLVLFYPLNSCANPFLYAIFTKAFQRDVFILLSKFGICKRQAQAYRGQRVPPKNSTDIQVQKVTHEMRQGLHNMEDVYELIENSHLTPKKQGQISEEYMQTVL
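Antagonism was scored as loss of TSH-driven cAMP in TSHR cells, stimulated with 4nM TSH (EC80) for 2 hours at 37 deg C and detected by homogeneous HTRF competition immunoassay.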
PLK1 PBD block – qHTS for Inhibitors of PLK1-PDB (polo-like kinase 1 - polo-box domain): Primary Screen. Serine/threonine-protein kinase PLK1 (Homo sapiens), P53350. Plk1 PBD binding of FITC phosphopeptide, fluorescence polarization. Potency, µM, inactives show max response, negative = inhibition, most hits filed as inhibitors. hit rate 2.8% among 360,000. AID 720504, 2013; further: potency means the concentration at half of the fitted maximal effect; series mostly up to about 57 µM; on the % scale 0 is the no-effect control and ±100 the full control effect; nearly all actives have a fitted effect of over 65% in size
Vif-A3F inh – qHTS for Inhibitors of Vif-A3F Interactions: qHTS | hit rate 0.2% among 390,000 | HeLa A3F-eYFP + Vif (tagged APOBEC3F with the HIV-1 protein that degrades it), YFP fluorescence increase | Potency, µM (titrated, usually from 46.1 µM), for the others: at the top dose activity, negative = active; further: potency means the concentration at half of the fitted maximal effect; % of control where 0% means no effect; nearly all actives have a fitted effect of over 65% in size
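Fluorescence increase (Ex 488/Em 500-530) after overnight compound treatment at 37 deg C flags inhibition of Vif-driven A3F-eYFP loss in stable HeLa A3F-eYFP/Vif cells seeded overnight beforehand.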
VDR inhibitor – Inhibitors of the vitamin D receptor (VDR): qHTS; Vitamin D3 receptor (Homo sapiens), P11473; VDR-SRC2-3 peptide fluorescence polarization, 2 h; Potency, µM, without a hit: max response, negative = inhibition, hits mostly inhibitors; hit rate 0.93% among 400,000; AID 504847, 2011; further: potency means the concentration at half of the fitted maximal effect; on the % scale 0 is the no-effect control and ±100 the full control effect
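Signal is fluorescence polarization, reporting how far test compounds block the interaction of VDR with the SRC2-3 coregulator peptide after a 2 h room-temperature incubation.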
TbPYK confirm – qHTS of Trypanosoma Brucei Inhibitors: Confirmatory Assay for Cherry-picked Compounds; AID 720569, 2013; recombinant TbPYK, Kinase-Glo ATP luminescence; shares compounds with PLK1 PBD block; Potency, µM (highest dose often 76.9 µM), inactives show at the highest dose activity change, negative = inhibition, usual class: inhibitors; hit rate 67% among 890; further: potency means the concentration at half of the fitted maximal effect; on the % scale 0 is the no-effect control and ±100 the full control effect; nearly all actives have a fitted effect of over 70% in size
TbPYK ADP-Glo – qHTS of Trypanosoma Brucei Inhibitors: Orthogonal Assay for Cherry-picked Compounds; hit rate 62% among 890; shares compounds with PLK1 PBD block; Potency, µM (highest dose often 76.9 µM), inactives show at the highest dose activity change, negative = inhibition, actives largely listed as inhibitors; recombinant TbPYK, ADP-Glo luminescence, 60 min; AID 720584, 2013; further: potency means the concentration at half of the fitted maximal effect; on the % scale 0 is the no-effect control and ±100 the full control effect; nearly all actives have a fitted effect of over 75% in size
Starred values were filed as active, the others as inactive; u = inconclusive; x = no result shown. Unless noted, the call rests on the fitted dose curve; in most records, active means well fitted curve in the direction sought with a large enough effect; inconclusive means small, poorly fitted or top-dose-only effect, or another doubt; inactive means no such curve, though single readings can be large; an effect the other way counts as inactive or inconclusive.

SMILES | Vif-A3G inh | TSHR antag | PLK1 PBD block | Vif-A3F inh | VDR inhibitor | TbPYK confirm | TbPYK ADP-Glo
COc1ccc2cc(C#N)c(SCC(=O)N3CCCC3)nc2c1 | 2% | 1 | -4% | -1% | -2% | x | x
COc1ccc2nc(Nc3sc4c(c3C(N)=O)CCCC4)sc2c1 | u | -1 | u | u | u | 6.3µM* | 7.9µM*
NS(=O)(=O)c1ccc(CCNC(=O)c2cncc(Br)c2)cc1 | 0% | 3 | 3µM* | 5% | u | 4% | -2%
O=C(c1ccccc1)c1cc2ccc(O)cc2oc1=O | -1% | 11 | -8% | 0% | -9% | u | 9%
COc1ccccc1Cc1c(-c2ccco2)nc2c(C)cc(Br)cn12 | u | x | 12µM* | x | x | -14% | -26%
O=[N+]([O-])c1cc2no[n+]([O-])c2cc1N1CCCCC1 | -6% | x | 2.7µM* | u | 40µM* | 2.2µM* | 3.5µM*
COc1cccc(/C=N/N2C(=O)CSC2=S)c1O | -8% | -8 | u | 7% | u | u | u
O=C(CCCn1c(=S)[nH]c2ccsc2c1=O)Nc1ccc2c(c1)OCCO2 | -1% | -4 | -7% | 9% | -17% | 10µM* | 14µM*
Cc1nonc1C(=O)N/N=C/c1ccc(O)cc1O | -5% | 12 | -6% | -17% | 9% | 28µM* | -1%
CC(C)C[C@@H](CC(=O)N[C@@H](CCC(=O)O)CC(=O)O)NC(=O)[C@@H]1CCCC[C@H]1NC(=O)C[C@@H](NC(=O)C[C@H](Cc1c[nH]c2ccccc12)NC(=O)[C@@H]1CNCC[C@H]1N)C(C)C | x | x | x | x | 2% | x | x
CCCNC(=O)N(C)C[C@@H]1Oc2ncc(-c3ccncc3)cc2C(=O)N([C@H](C)CO)C[C@@H]1C | 0% | x | -13% | 1% | x | 22µM* | 32µM*
Cc1cccc2c(Cl)cc(=O)[nH]c12 | x | 3 | x | x | x | x | x
COCCn1c(SCCN2CCOCC2)nc2c1c(=O)[nH]c(=O)n2C | 0% | -8 | 12µM* | 4% | u | 10µM* | 14µM*
S=C(NCc1ccccc1)NCc1cccc(Cl)c1 | 5% | -5 | 0% | -4% | -2% | x | x
COc1ccc(OC)c(NC(=O)CSC2=Nc3ccccc3C3=NC(CC(=O)NCc4ccc5c(c4)OCO5)C(=O)N23)c1 (stereo not given) | -3% | x | x | 1% | 4% | x | x
O=S(=O)(Nc1nnc(C2CCCCC2)s1)c1ccc(F)cc1 | -6% | x | -26% | -11% | -25% | x | x
CN(C)c1ccc(C=C2SC(=S)N(Cc3ccco3)C2=O)cc1 | u | x | 63% | u | x | x | x
O=C(c1ccccc1)c1ccc2nc(-c3ccco3)c(-c3ccco3)nc2c1 | -2% | -11 | 7.5µM* | -21% | 45µM* | u | u
CCCCn1c(=O)[nH]c(=O)c2c1nc(-c1cc(Br)c(OCC)c(OC)c1)n2C | -3% | 4 | -1% | -14% | -15% | x | x
COc1ccc(Cc2c(-c3ccco3)nc3ccc(Br)cn23)c(C)c1 | u | x | 24µM* | x | x | u | u
CCn1c(C)cc(C(=O)COC(=O)c2ccccc2[N+](=O)[O-])c1C | -2% | 6 | 3% | -9% | -16% | u | 3%
O=C(Nc1ccc(S(=O)(=O)Nc2nccs2)cc1)c1cc(-c2ccccc2)nc2ccccc12 | -5% | 8 | u | 7% | -17% | x | x
O=Cc1cn(-c2ccccc2)nc1-c1ccc(F)cc1 | 0% | 1 | 0% | 2% | -3% | x | x
Cc1ccc2c(c1)c(=O)c(C(=O)c1ccc3c(c1)OCO3)cn2Cc1ccc(Cl)cc1 | -4% | x | x | -1% | -1% | x | x
